The text below walks through data of article PMC5540273 (PLoS ONE, 2017).

Among the test systems are CDK4-cyclinD1; CDK4-cyclinD3; CDK4; CDK5; CDK7; CDK8; CDK9; CDKL1; CDKL2; CDKL3; CDKL5; CHEK1; CHEK2; CIT; CLK1; CLK2; CLK3; CLK4; CSF1R-autoinhibited; CSF1R.
Holding throughout (conditions): concentration: 1 μM, replicates: in singlicate; n = 1
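Also: KINOMEscan kinase panel screen.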

Take `COc1ccc(CSc2nnc(-c3ccc4nccn4c3)o2)cc1C(F)(F)F`: the “%Inh” value is 7% in the assay on CDK4-cyclinD1; 13% with CDK4-cyclinD3; 0% in the assay with CDK4; 10% with CDK5; 13% with CDK7; 21% with CDK8. Also, the “%Inh” value in the assay on CDK9 was 0%; in the assay with CDKL1, 21%; in the assay with CDKL2, 7%; with CDKL3, 18%; in the assay on CDKL5, 16%; in the assay on CHEK1, 23%. The “%Inh” value in the assay on CHEK2 is 17%; in the assay on CIT it was 14%; with CLK1, 97.1%; in the assay with CLK2 it was 91.9%; in the assay with CLK3 it was 12%; in the assay on CLK4 it was 90.3%. The “%Inh” value with CSF1R-autoinhibited came to 6%; with CSF1R it was 17%.
With `Cc1ccc(NC(=O)c2ccc(Cl)cc2)cc1-c1ccc(C(=O)Nc2ccncc2)cc1` [GSK1398467], the “%Inh” value in the assay on CDK4-cyclinD1, in the assay with CDK4-cyclinD3, in the assay on CDK4, in the assay with CDK5, in the assay with CDK7 and in the assay with CDK8 was 0% throughout. Besides, the “%Inh” value with CDK9 was 0%; in the assay on CDKL1, 13%; in the assay with CDKL2, 20%; with CDKL3, 0%; with CDKL5 it was 0%; in the assay with CHEK1, 16%. The “%Inh” value in the assay on CHEK2 was found to be 0%; with CIT it was 69%; in the assay with CLK1, 3%; with CLK2, 100%; with CLK3, 0%; in the assay on CLK4 it was 15%. Also, the “%Inh” value was 0% in the assay on CSF1R-autoinhibited and 97.1% in the assay with CSF1R.
As for `Cc1c(Cn2c(C)c(C)n3c(=O)cc(N4CCOCC4)nc23)cccc1C(F)(F)F` [GSK2328680], the “%Inh” value with CDK4-cyclinD1 was 0%; in the assay with CDK4-cyclinD3, 0%; in the assay with CDK4 it was 0%; in the assay on CDK5, 0%; in the assay on CDK7, 0%; in the assay with CDK8, 34%. Besides, the “%Inh” value is listed as 0% in the assay on CDK9; 100% in the assay on CDKL1; 6% in the assay with CDKL2; 0% with CDKL3; 0% in the assay with CDKL5; 0% in the assay with CHEK1. The “%Inh” value was determined as 8% in the assay on CHEK2; 19% with CIT; 22% with CLK1; 0% in the assay on CLK2; 6% with CLK3; 21% in the assay on CLK4. The “%Inh” value with CSF1R-autoinhibited amounted to 14%; in the assay on CSF1R, 0%.
Take `COc1cccc(NC(=O)Nc2ccc(C)c(-c3ccc(C(=O)Nc4ccncc4)cc3)c2)c1` [GSK1398474]: the “%Inh” value in the assay with CDK4-cyclinD1 was 0%; in the assay with CDK4-cyclinD3, 0%; in the assay with CDK4 it was 37%; in the assay with CDK5, 0%; in the assay on CDK7 it was 0%; in the assay with CDK8, 0%. The “%Inh” value in the assay with CDK9 was 0%; with CDKL1 it was 51%; in the assay on CDKL2 it was 18%; with CDKL3, 0%; in the assay with CDKL5, 0%; with CHEK1, 7%. For the same compound, the “%Inh” value is 0% with CHEK2; 94.8% in the assay with CIT; 29% in the assay with CLK1; 0% in the assay with CLK2; 65% with CLK3; 5% with CLK4. Further, the “%Inh” value in the assay with CSF1R-autoinhibited came to 0%; with CSF1R, 86%.
On to `Cc1c(Cn2c3ccccc3n3c(=O)cc(N4CCOCC4)nc23)cccc1C(F)(F)F` [GSK2306394], for which the “%Inh” value with CDK4-cyclinD1, in the assay with CDK4-cyclinD3, in the assay with CDK4, in the assay with CDK5, in the assay with CDK7 and with CDK8 was 0% in each case. Moreover, the “%Inh” value was 100% with CDK9; 0% with CDKL1; 16% in the assay on CDKL2; 0% in the assay with CDKL3; 0% with CDKL5; 12% with CHEK1. Also, the “%Inh” value worked out at 0% with CHEK2; 30% with CIT; 18% in the assay on CLK1; 11% in the assay with CLK2; 0% in the assay with CLK3; 20% in the assay on CLK4. Also, the “%Inh” value with CSF1R-autoinhibited and in the assay with CSF1R was 0% in each case.
As for `COc1ccc(Nc2nccc(-c3ccc(NC(=O)c4cc5cc(F)ccc5[nH]4)cc3)n2)cc1` [GSK1229496], the “%Inh” value in the assay with CDK4-cyclinD1 is 0%; in the assay on CDK4-cyclinD3 it was 0%; with CDK4, 39%; in the assay with CDK5, 0%; in the assay with CDK7 it was 0%; in the assay on CDK8 it was 20%. Further, the “%Inh” value worked out at 0% in the assay on CDK9; 0% with CDKL1; 0% with CDKL2; 0% with CDKL3; 0% in the assay on CDKL5; 100% with CHEK1. Further, the “%Inh” value in the assay with CHEK2 worked out at 26%; in the assay on CIT it was 0%; in the assay with CLK1, 5%; in the assay on CLK2, 0%; in the assay with CLK3, 19%; with CLK4, 18%. For the same compound, the “%Inh” value in the assay on CSF1R-autoinhibited was 15%; with CSF1R, 0%.
